Inhibition data for 30 molecules are collected here from ChEMBL document CHEMBL1157539, “Thousands of chemical starting points for antimalarial lead identification” (Nature, 2010).

Type in all cases: functional
Assay [1] deals with Plasmodium falciparum. Put plainly: GSK_TCMDC: Inhibition of Plasmodium falciparum 3D7 in whole red blood cells, using parasite LDH activity as an index of growth. Test compounds present at 2uM.
The subject of assay [2] is Plasmodium falciparum. Put plainly: GSK_TCMDC: Inhibition of Plasmodium falciparum Dd2 in whole red blood cells, using parasite LDH activity as an index of growth. Test compounds present at 2uM.
A further assay concerns HepG2. The assay can be described thus: GSK_TCMDC: Percent inhibition of human HepG2 cell line. Test compounds present at 10uM.

In general, Inhibition refers to how much of the control response was suppressed.

In the case of `COCCNCc1cccc(-c2ccc3c(Nc4ccc(Oc5cccnc5)cc4)ccnc3c2)c1`, the Inhibition in the assay with Plasmodium falciparum [1] is 100%; in the assay with Plasmodium falciparum [2], 99%; with HepG2, 58%.
Taken in the same sequence, the figures for `CN(C)CCOc1cc(NC(=O)/C=C/c2cccc3ccccc23)ccc1I` were 98%, 7% and 55%.
Taken in the same sequence, the figures for `COc1ccc2nc(N=C3NC4(c5ccccc5)NC(=Nc5nc6ccc(OC)cc6[nH]5)NC4(c4ccccc4)N3)[nH]c2c1.O=C(O)C(F)(F)F` (stereo not given) were 100%, 85% and 0%.
Taken in the same sequence, the figures for `C#CCNC(=O)c1ccc(-c2ccnc(Nc3cccc(CCCN4CCOCC4)c3)n2)s1` were 82%, 45% and 54%.
Take `O=C(Nc1ccc(I)cc1)Nc1ccc(Cn2ncc(N3CCCNCC3)c(Cl)c2=O)cc1.O=C(O)C(F)(F)F`: the figures for the Inhibition in the assay on Plasmodium falciparum [1], in the assay with Plasmodium falciparum [2] and in the assay with HepG2 were 86%, 30% and 35%, respectively.
The like results for `CNCCNCc1ccc(-c2ccc(-c3nc4cccc(C)c4[nH]3)s2)cc1.O=C(O)C(F)(F)F` were, in that order, 97%, 26% and 16%.
Taken in the same sequence, the figures for `CC1(CCc2ccccc2)N=C(N)N(Cc2ccccc2)C(=O)C1c1ccc(Cl)c(Cl)c1.O=C(O)C(F)(F)F` (stereo not given) were 97%, 96% and 100%.
The like results for `Cc1nc(N)nc(N)c1-c1cc(Cl)c(N)c(Cl)c1` were, in that order, 94%, 2% and 62%.
On to `COc1cc(CN2CCC(CO)(Cc3cccc(C(F)(F)F)c3)CC2)c(Cl)cc1O`, for which the Inhibition in the assay with Plasmodium falciparum [1] worked out at 99%; in the assay with Plasmodium falciparum [2], 64%; with HepG2, 12%.
The like results for `Cc1ccc(F)cc1S(=O)(=O)N1CCCCC(c2ccc(C(F)(F)F)cc2)=N1` were, in that order, 82%, 75% and 8%.
The like results for `Cc1cccc(NC(=O)c2ccc(C(=O)NC3CCN(CC4CCCCC4)CC3)cc2)c1.O=C(O)C(F)(F)F` were, in that order, 95%, 18% and 14%.
The like results for `COc1cc(OC)cc(-c2nn(-c3ccc([N+](=O)[O-])cc3C#N)c(=S)n2Cc2ccco2)c1` were, in that order, 100%, 100% and 11%.
For `Cl.OC(c1cc(C(F)(F)F)nc2c(F)cccc12)C1CCCCN1` (stereo not given), the Inhibition turned out to be 98% in the assay with Plasmodium falciparum [1], 74% in the assay with Plasmodium falciparum [2] and 0% in the assay on HepG2.
The like results for `Cc1cc(N[C@@H](Cc2ccccc2)C(=O)NCCOc2ccccc2)nc(NCCc2ccccn2)n1.O=C(O)C(F)(F)F` were, in that order, 92%, 42% and 12%.
Taken in the same sequence, the figures for `CCc1c[nH]c2c(N3CCCS3(=O)=O)cc(C(=O)N[C@@H](Cc3ccccc3)[C@H](O)CNC(C)(C)c3cccc(C(F)(F)F)c3)cc12.O=CO` were 97%, 99% and 20%.
Take `Cl.O=C(C(=O)c1ccc(Nc2ccnc3cc(-c4ccccn4)ccc23)cc1)c1ccccc1`: the Inhibition was found to be 93% in the assay with Plasmodium falciparum [1], 34% in the assay on Plasmodium falciparum [2] and 22% in the assay on HepG2.
Taken in the same sequence, the figures for `CC(C)(C)c1ccc(CNC(=O)COc2ccc(-c3nnc(-c4cccc([N+](=O)[O-])c4)o3)cc2[N+](=O)[O-])cc1` were 93%, 25% and 10%.
The like results for `CCCN/C=N/c1cc(-c2csc(NC(=N)N)n2)cc([N+](=O)[O-])c1` were, in that order, 91%, 1% and 12%.
Taken in the same sequence, the figures for `COc1cc(F)c2ncc(Cl)c(CCN3CCC(NCc4ccc5c(c4)NC(=O)CO5)CC3)c2c1.Cl` were 95%, 79% and 32%.
As for `O=C(NCc1ccc(F)cc1)c1cc(Br)cc(N2CCN(c3ccncc3)CC2)c1.O=C(O)C(F)(F)F`, the Inhibition in the assay on Plasmodium falciparum [1] came out at 80%; with Plasmodium falciparum [2], 59%; in the assay on HepG2, 36%.
Regarding `O=C(Cn1c(=O)oc2ccccc21)N1CCC(n2c(=O)n(CCCN3CCOCC3)c3ccccc32)CC1`, the Inhibition is reported as 99% with Plasmodium falciparum [1], 100% with Plasmodium falciparum [2] and 11% in the assay with HepG2.
Consider `N/C(=N\c1cccc(Cc2ccccc2)n1)NCc1ccccc1`, for which the Inhibition in the assay on Plasmodium falciparum [1] stood at 85%; with Plasmodium falciparum [2], 52%; in the assay on HepG2, 57%.
Taken in the same sequence, the figures for `FC(F)(F)c1ccc2[nH]c(-c3ccc(-c4cccc(CNCCN5CCNCC5)c4)s3)nc2c1.O=C(O)C(F)(F)F` were 91%, 39% and 22%.
Regarding `Clc1ccc(Nc2nc3ccc(Cl)cc3nc2Nc2ccc(Cl)cc2)cc1`, the Inhibition with Plasmodium falciparum [1] came out at 99%; in the assay with Plasmodium falciparum [2], 99%; with HepG2 it was 79%.
Consider `CC(OC(=O)c1ccc(C(=O)NCC2CC2)cc1)C(C)(C)C` (stereo not given), for which the Inhibition in the assay with Plasmodium falciparum [1] is listed as 93%; in the assay on Plasmodium falciparum [2] it was 86%; in the assay on HepG2, 10%.
Take `COC(=O)c1ccc2[nH]cc(C3CCN(CCC4CCN(C(=O)/C=C/c5ccc(Cl)c(Cl)c5)CC4)CC3)c2c1`: the Inhibition came to 97% in the assay with Plasmodium falciparum [1], 59% in the assay on Plasmodium falciparum [2] and 24% with HepG2.
The like results for `COc1ccc2nccc([C@@H](O)CN3CCC(NCc4ccc5nsnc5c4)CC3)c2c1.O=C(O)C(=O)O` were, in that order, 95%, 64% and 12%.
Taken in the same sequence, the figures for `COc1ccc2c(c1)CC(C)(C)NC2CCCCCCCCC1NC(C)(C)Cc2cc(OC)ccc21.O=C(O)C(=O)O` (stereo not given) were 98%, 62% and 42%.
Consider `CNC(=O)c1ccccc1Nc1nc(Nc2ccc(C(=O)O)cc2)ncc1Cl.Cl`, for which the values for the Inhibition in the assay on Plasmodium falciparum [1], with Plasmodium falciparum [2] and in the assay with HepG2 were 92%, 92% and 60%, respectively.
For `COc1ccc(CN(C)CCOc2ccc(NC(=O)c3cccc4c(=O)c5cc(SC)ccc5[nH]c34)cc2)cc1OC`, the values for the Inhibition with Plasmodium falciparum [1], in the assay on Plasmodium falciparum [2] and in the assay on HepG2 were 96%, 98% and 67%, respectively.
